Assay outcomes as filed in PubChem BioAssay.
In the library only some 4.5% were active in any assay of this set; here they are far more common.
ALR inh: inhibitors of human sulfhydryl oxidase ALR | P55789 | purified ALR, DTT oxidation, H2O2 HRP-luminol luminescence | inhibition, % (no concentration beside the values) | 290,000 compounds, 3.8% hits;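 active = mean replicate inhibition above about 79%, with every replicate also reaching it, limit read from the data; inconclusive = only one of the two criteria met; inactive = mean below limit and not every replicate reaching it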
Rce1 inh: inhibitors of yeast Ras-converting enzyme. calls only. AID 2563. Q03530. yeast membranes, quenched prenylated peptide cleavage fluorescence. 290,000 compounds, 0.27% hits;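 active = fall in fluorescence gain of 50% or more versus controls, with final raw signal at or below 3038400; inconclusive = same 50% fall but final raw signal above 3038400; inactive = fall in fluorescence gain under 50%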;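 also: plate controls were neutral control wells for no effect and wells lacking membranes for full effect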
Target sequence (Q03530 whole entry, looked up): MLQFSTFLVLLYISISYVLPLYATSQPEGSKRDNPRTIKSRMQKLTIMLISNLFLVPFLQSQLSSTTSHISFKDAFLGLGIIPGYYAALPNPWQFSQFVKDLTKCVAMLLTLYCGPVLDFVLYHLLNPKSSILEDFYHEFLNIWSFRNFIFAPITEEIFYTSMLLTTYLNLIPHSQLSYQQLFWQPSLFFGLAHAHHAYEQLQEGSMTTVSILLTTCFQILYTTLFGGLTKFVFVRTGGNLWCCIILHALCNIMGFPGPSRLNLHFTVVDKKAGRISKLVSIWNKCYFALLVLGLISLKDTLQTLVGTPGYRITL
Efflux pump inh: blocks antifungal efflux pumps in multiplex yeast assay; S. cerevisiae Candida pump triplex, Nile Red efflux; inhibition, % at 10 µM; 330,000 compounds, 0.44% hits; AID 485275;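 active = plate passing quality check with inhibition over a set limit, or well fluorescence over plate mean plus 4 SD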;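 also: Nile Red retained in pooled yeast measured as flow cytometry median fluorescence; 0% = buffer negative control and 100% = Enniatin B positive control; higher means more Nile Red kept so more efflux inhibition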
Rtt109 HAT inh: inhibitors of Candida albicans Rtt109/Vps75 histone acetyltransferase; Q5AAJ8; purified Rtt109/Vps75, ThioGlo CoA-SH fluorescence, 4 h; inhibition, % at 34.9 µM; 330,000 compounds, 0.16% hits; AID 540336;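 active = inhibition of at least 50% in every replicate; inconclusive = best replicate reaches 50% inhibition but some replicates fall short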
GRK2 aptamer HTS: human GRK2 inhibition via aptamer displacement; P25098; bead flow cytometry, FAM-aptamer displacement from GRK2; inhibition of aptamer binding, % at 10 µM; 330,000 compounds, 0.59% hits;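 active = inhibition of aptamer binding above 40%, roughly 3 SD of noise, on plates passing a quality check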;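 also: median bead fluorescence of bound FAM aptamer so fluorescent compounds give negative values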
HDAC3 inh: human HDAC3 inhibition; inhibition, % at 8.3 µM; recombinant HDAC3, fluorogenic peptide/trypsin coupled, fluorescence; AID 2718; 320,000 compounds, 0.15% hits; in the data active = inhibition above about 26%, passing the limit was not always enough; inconclusive = no clear call, values can overlap the other calls
An asterisk follows results filed as active; i = inactive; u = inconclusive; x = not tested or not shown; + = active, no number.

SMILES	ALR inh	Rce1 inh	Efflux pump inh	Rtt109 HAT inh	GRK2 aptamer HTS	HDAC3 inh
CC1CCCN(C(=O)c2cccc(S(=O)(=O)N3CCCC3)c2)C1 (stereo not drawn)	x	x	0	-5	0	1
c1ccc(-n2nnc(-c3nccs3)n2)cc1	94*	i	0	1	3	-4
S=C(c1c[nH]c2ccc(Br)cc12)N1CCOCC1	99*	i	0	1	0	-2
O=C(CSc1nnc(-c2ccccc2Cl)o1)N1CCOCC1	4	i	0	6	0	-4
CN(CC(=O)Nc1ccc(F)cc1)CC(=O)N1CCCC1	-1	x	0	-2	3	-1
Nc1nonc1C(=Nc1ccccc1)NO	53	i	0	-1	0	1
CCOCCCNC(=S)Nc1ccc2nc(N3CCOCC3)cc(C)c2c1	99*	i	0	3	2	-5
NC(=O)C1CCN(c2nc(-c3cccc(Cl)c3)cs2)CC1	73	x	0	-1	7	-1
Cc1ccc(C(=O)CSc2nc(O)cc(=O)[nH]2)cc1C	x	i	0	-1	2	30*
Cc1nc(N/N=C/c2ccc(O)cc2O)cc(N2CCOCC2)n1	95*	i	0	-2	3	4
CCOc1ccc(CC(=O)N/N=C(\C)c2cccnc2)cc1	-11	i	0	10	0	-1
Nc1cc(S(=O)(=O)Nc2ccccc2Cl)ccc1N1CCCC1	99*	i	0	-3	0	-1
Cc1cc(Nc2ccccc2Cl)c2ccccc2n1	x	i	0	x	0	1
Nc1ccccc1SCc1cn2cccnc2n1	98*	i	0	-2	0	5
COc1cc(/C=C2/SC(=S)N(CC(=O)O)C2=O)ccc1OC(=O)c1ccco1	98*	x	0	16	0	20
CC(=O)c1ccc(NC(=O)C(C)OC(=O)/C=C/c2ccco2)cc1 (stereo not drawn)	-4	x	0	2	0	3
CCOC(=O)C1=C(N)OC2=C(C(=O)CCC2)C1c1ccccc1OCC (stereo not drawn)	78*	i	0	6	2	5
CCOc1ccc(NC(=O)CSc2nnc(C3CC3)n2N)cc1	98*	i	0	-3	0	3
Cc1cc(C(=O)CSc2nc(N)cc(=O)[nH]2)ccc1F	90*	i	0	12	0	-6
O=C(N/N=C1/CCSC1)c1cc(Br)ccc1O	93*	i	0	3	5	8
Cn1c(O)c(/C=N/Nc2ccccc2)c(=O)n(C)c1=O	100*	i	0	-4	0	1
Cc1nn(CC(=O)NNC(=S)Nc2ccccc2)c(C)c1[N+](=O)[O-]	80*	i	0	11	2	5
Cc1ccc(NC(=O)c2ccco2)c(NC(=O)C2CCCO2)c1 (stereo not drawn)	5	i	0	x	0	3
CSc1cccc(NC(=O)CN2C(=O)c3ccccc3S2(=O)=O)c1	95*	i	0	3	0	-9
O=C(Nc1nc2c(s1)CCCC2)c1ccc(N2C(=O)CCC2=O)cc1	97*	i	0	-2	0	-13
SMILES	ALR inh	Rce1 inh	Efflux pump inh	Rtt109 HAT inh	GRK2 aptamer HTS	HDAC3 inh
Cc1ncoc1C(=O)N1CCCC(C(=O)c2ccc(-c3ccccc3)cc2)C1 (stereo not drawn)	-3	i	0	5	0	-6
O=C(CCNC(=O)c1ccc([N+](=O)[O-])cc1)NCc1cccs1	-38	x	0	4	0	3
CCCCS(=O)(=O)c1sc2nc(C)cc(C)c2c1N	-6	i	0	55*	0	-2
O=C(c1ccc(Cl)cc1)N1CCCC(C(=O)N2CCN(c3ccccc3)CC2)C1 (stereo not drawn)	57	i	0	x	1	-6
C[C@H]1CN(CCc2ccccc2)C(=O)[C@@H]1CC(=O)NCc1ccccc1	-8	i	0	-5	3	-10
CN1CCN(/N=C/c2ccc(N(c3ccccc3)c3ccccc3)cc2)CC1	96*	i	0	-8	0	-4
